Test [1] concerns the target Lysosomal acid glucosylceramidase (Homo sapiens) (UniProt P04062). The test is described as follows: Glucocerebrosidase-p2 (AID 348; in the data active = potency below about 10 µM; note: potency is the fitted concentration of half-maximal effect). To be noted: purified GBA, blue fluorogenic substrate, 40 min. The method, boiled down:
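Normal human glucocerebrosidase (0.2 nM) with blue fluorogenic substrate (80 uM final) in citrate/phosphate pH 5.9 with 10mM sodium taurocholate, 0.01% tween-20; 40 min RT, NaOH/glycine stop; fluorescence Ex 365/Em 440; AC50 from a titration from 0.6 nM upwards.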

Test [2] is described as follows: AP1 Signaling Pathway (AID 357).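 Note: ME-180 reporter cells stimulated with EGF at its EC50 level; % is set by controls: 0 for no effect and ±100 for the full control effect.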 The settings on record: ME-180 AP-1-bla reporter, EGF-induced, beta-lactamase ratio, 5 h; at 7.69 µM (top of the series) unless noted. The method, boiled down: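 Beta-lactamase reporter under AP-1 response element, ME-180 background. Stimulus: EC50 EGF. Compound exposure 5 h, 37 °C. Detection: CCF4, 2.5 h RT, 460/530 nm. Values: AC50 from titration.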

The target in test [3] is Cytochrome P450 1A2 (Homo sapiens) (UniProt P05177). The test is described as follows: p450-cyp1a2 (AID 410; calls by dose curve; note: potency is the fitted concentration of half-maximal effect). The method in brief:
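Read-out is luminescence from luciferin produced by CYP1A2 demethylation of Luciferin-ME (100uM, at Km). Detection reagent stopped the 60 min NADPH-dependent reaction; signals were normalized to 57 uM furafylline.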

A short description of test [4]: NFAT Signaling Pathway (AID 444).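 Note: carbachol stimulus at about its EC50 of 1 µM final; % is set by controls: 0 for no effect and ±100 for the full control effect.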 To be noted: Jurkat NFAT-bla M1, carbachol, beta-lactamase ratio, 5 h; at 7.69 µM (top of the series) unless noted. The method in brief: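 Read-out: CCF4 FRET ratio (460 nm/530 nm) after 1 h RT dye loading, used for %activity and AC50 from titration series. Cells: Jurkat NFAT-β-lactamase/M1 line, treated with compound plus 1 uM carbachol for 5 h, 37 °C.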

The nature of test [5]: Stat Signaling Pathway (AID 446).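 Note: ME-180 cervical cancer cells given 40 pM IL-6 alongside compound; SIE-controlled beta-lactamase reporter measured as 460/530 nm FRET emission ratio; % is set by controls: 0 for no effect and ±100 for the full control effect.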 To be noted: ME-180 (cervical carcinoma) SIE beta-lactamase reporter, IL-6 stimulated, 5 h; at 7.69 µM (top of the series) unless noted. The method, boiled down:
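Overnight-plated ME-180 cells bearing a STAT Inducible Element beta-lactamase reporter; 5 h co-exposure to compound and 40 pM IL-6; values normalized to 300 pM IL-6 and 125 nM JAK inhibitor controls.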

Test [6] concerns the target Glucocorticoid receptor (Homo sapiens) (UniProt P04150). The test is described as follows: GR-GFP Redistribution (AID 450;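 active = compounds whose dose series gives a full or clear partial fitted curve of increased nuclear translocation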; note: potency is the fitted concentration of half-maximal effect). To be noted: U2OS GR-GFP nuclear translocation, laser cytometry, 2 h.
For test [7] the target is unchanged. The test is described as follows: GR-EFC Redistribution (AID 451; calls by dose curve; note: potency is the fitted concentration of half-maximal effect). The settings on record: CHO-K1 GR-EFC translocation, beta-gal luminescence, 2 h. The method in brief: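 Translocation of GR-ED fusion to nuclear EA restores b-gal, read by luminescence after 1 h room-temperature detection. Engineered CHO-K1 biosensor cells, 1,000/well, exposed 2 h at 37 C to titrations up to 46 uM final.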

In test [8] the target is Mitogen-activated protein kinase 10 (Mus musculus) (UniProt Q61831). Briefly: JNK3 AlphaScreen Assay (AID 530).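 Note: kinase came from lysate of stimulated human HepG2 cells; signal reports phosphorylation of biotinylated GST-cJun 1-79 at Ser73 with 10 µM ATP; % is set by controls: 0 for no effect and ±100 for the full control effect.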 The method in brief: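 Kinase buffer: 20 mM Tris-HCl pH 7.6, 10 mM MgCl2, 1 mM DTT, 0.1 mM Na3VO4, 0.01% Tween-20; ATP 10 uM. Substrate biotin-GST-cJun(1-79), enzyme from activated HepG2 lysates. Detection by Ser73 phospho-antibody AlphaScreen.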
For orientation: Alpha assays give light when donor and acceptor beads are brought close together.

Test [9] has as its target 3',5'-cyclic-AMP phosphodiesterase 4B (Homo sapiens) (UniProt Q07343). Briefly: qHTS Assay for Inhibitors of PDE-IV (AID 607; active = well fitted activation curve with a large enough effect in the main read-out, with a control signal flat, not every such curve was filed as active; note: % of control where 0% means no effect). The method in brief:
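Live HEK293 cells with a modified cyclic nucleotide-gated (CNG) channel report intracellular cAMP via membrane-potential dye fluorescence (ex 535/em 590 nm). Endogenous PDE-IV was targeted. Compounds were tested at up to 22.9 uM final; RO 20-1724 100 uM served as control.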

For test [10], the target named is Cytochrome P450 3A4 (Homo sapiens) (UniProt P08684). The test is described as follows: qHTS Assay for Inhibitors and Substrates of Cytochrome P450 3A4 (AID 884; active = well fitted curve in the direction sought with a large enough effect; an effect the other way counts as inactive or inconclusive; note: potency is the fitted concentration of half-maximal effect; nearly all actives have a fitted effect of over 50% in size). The method in brief:
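Luminescent readout of luciferin produced by CYP3A4 (20 nM) dealkylation of Luciferin-PPXE, 25 uM (its KM). NADPH-driven reaction ran 60 min at RT after 10 min compound preincubation; data scaled to 57 uM ketoconazole as 100% inhibition.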
(In general: In qHTS, concentration-response curves come from the screen itself.)

Test [11] has the same target. Briefly: qHTS Assay for Activators of Cytochrome P450 3A4 (AID 885; active = well fitted curve in the direction sought with a large enough effect; an effect the other way counts as inactive or inconclusive; note: nearly all actives have a fitted effect of over 65% in size). The method, boiled down: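 Using 20nM recombinant human CYP3A4 in potassium phosphate (200mM), substrate Luciferin-PPXE at 25uM, luminescent luciferin detection followed a 60-min RT NADPH reaction; data scaled to 57 uM ketoconazole.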
For test [12], the target named is Cytochrome P450 2C19 (Homo sapiens) (UniProt P33261). The test is described as follows: qHTS Assay for Inhibitors and Substrates of Cytochrome P450 2C19 (AID 899; active = well fitted curve in the direction sought with a large enough effect; an effect the other way counts as inactive or inconclusive; note: potency is the fitted concentration of half-maximal effect; nearly all actives have a fitted effect of over 60% in size). The method in brief:
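Reactions contain 5nM enzyme, 10uM Luciferin-H EGE (KM) and 50mM KPO4; compound preincubates 10 min at 37C, NADPH regeneration starts turnover for 60 min. Luminescence after detection reagent gives activity.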

Test [13] can be described thus: Confirmation and Secondary Assay for Modulators of Hemoglobin Beta Chain Splicing at IVS2 654 locus (AID 910; active = well fitted curve in the direction sought with a large enough effect; an effect the other way counts as inactive or inconclusive;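 note: HeLa cells stably carrying EGFP split by mutant beta-globin IVS2-654 intron; per-well total GFP intensity by laser scanning cytometry after 2-day treatment; % of control where 0% means no effect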). The method, boiled down:
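Readout: per-well total peak green fluorescence (488 nm ex, 500–520 nm em) from objects 5–250 µm, reflecting correct splicing of an EGFP-654 reporter. Compounds were applied for 2 days at 37 °C to overnight-plated HeLa EGFP-654 cells; controls were DMSO and 500 nM IVS2-654 PNA.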

Test [14] in a line: Confirmation and Secondary Assay for Modulators of Hemoglobin Beta Chain Splicing at IVS2 705 locus (AID 930; active = well fitted curve in the direction sought with a large enough effect; an effect the other way counts as inactive or inconclusive;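 note: HeLa cells stably expressing the EGFP-705 splicing reporter; GFP fluorescence per well restored by corrected splicing of the IVS2-705 intron in EGFP; % of control where 0% means no effect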). The method, boiled down:
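Fluorescence gain (488 nm laser, 500-520 nm PMT) reflects restored correct splicing of a mutant IVS2-705 intron inside EGFP in stably transfected HeLa cells after 2-day compound treatment.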

For test [15], the target named is Ubiquitin carboxyl-terminal hydrolase 1 (Homo sapiens) (UniProt O94782). Briefly: Inhibitors of USP1/UAF1: Pilot qHTS (AID 504865; active = well fitted curve in the direction sought with a large enough effect; an effect the other way counts as inactive or inconclusive;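 note: rhodamine fluorescence freed from ubiquitin-rhodamine substrate followed over time; top concentration of the series differs between compounds; % is set by controls: 0 for no effect and ±100 for the full control effect; nearly all actives have a fitted effect of over 35% in size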). The method in brief: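 Kinetic fluorescence assay: 1nM USP1/UAF1, 15 min compound preincubation, then 150nM Ub-Rho; 480/540 nm.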
Test [16] can be described thus: Primary qHTS for small molecule stabilizers of the endoplasmic reticulum resident proteome: Secreted ER Calcium Modulated Protein (SERCaMP) assay (AID 1508630; active = well fitted curve in the direction sought with a large enough effect; an effect the other way counts as inactive or inconclusive; note: % is set by controls: 0 for no effect and ±100 for the full control effect). The method, boiled down:
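The SH-SY5Y reporter protocol was run at 3 concentrations up to 38.3 uM (primary) or 11 concentrations (follow-up): 16 h compound, 100 nM thapsigargin for 4 h, then extracellular luciferase luminescence.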

For test [17], the target named is Cytochrome P450 2C9 (Homo sapiens) (UniProt P11712). The test is described as follows: qHTS Assay for Inhibitors and Substrates of Cytochrome P450 2C9 (AID 883; active = well fitted curve in the direction sought with a large enough effect; an effect the other way counts as inactive or inconclusive; note: nearly all actives have a fitted effect of over 60% in size; note: potency is the fitted concentration of half-maximal effect). The method in brief: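 Turnover of Luciferin-H (100uM, KM) by 10nM human CYP2C9 was measured over 60 min at 37C with NADPH regeneration; inhibitors and some substrates reduce luminescence. Data normalized to sulphaphenazole 57uM.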

Experimental findings from PubChem BioAssay (NCATS) are described below.

The structures appear in SMILES notation. A number with no mark means an inactive call. Results filed as inconclusive are left out. Active and inactive are the calls of the source. Unless noted, calls come from the whole dose curve; as a rule, active = well fitted curve in either direction with a large enough effect (not every such curve was filed as active); inconclusive = small, poorly fitted or top-dose-only effect, or another doubt; inactive = flat fitted curve, though single readings scatter.

Chain of Lysosomal acid glucosylceramidase (Homo sapiens) (P04062 whole entry, looked up): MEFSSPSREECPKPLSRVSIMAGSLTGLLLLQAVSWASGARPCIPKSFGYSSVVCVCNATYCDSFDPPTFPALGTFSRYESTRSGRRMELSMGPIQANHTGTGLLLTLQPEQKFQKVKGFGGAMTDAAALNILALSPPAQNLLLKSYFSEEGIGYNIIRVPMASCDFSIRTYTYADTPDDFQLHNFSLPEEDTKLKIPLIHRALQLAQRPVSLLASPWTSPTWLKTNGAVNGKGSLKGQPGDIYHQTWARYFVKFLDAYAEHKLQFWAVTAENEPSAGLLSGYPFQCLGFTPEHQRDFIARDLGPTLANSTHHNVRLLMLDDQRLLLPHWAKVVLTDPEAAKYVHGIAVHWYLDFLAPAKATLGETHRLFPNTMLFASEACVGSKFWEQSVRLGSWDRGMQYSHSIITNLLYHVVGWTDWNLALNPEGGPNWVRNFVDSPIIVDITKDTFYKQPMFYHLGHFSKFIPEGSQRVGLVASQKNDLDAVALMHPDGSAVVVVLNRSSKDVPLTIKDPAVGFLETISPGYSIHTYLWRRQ
Chain of 3',5'-cyclic-AMP phosphodiesterase 4B (Homo sapiens) (Q07343 whole entry, looked up): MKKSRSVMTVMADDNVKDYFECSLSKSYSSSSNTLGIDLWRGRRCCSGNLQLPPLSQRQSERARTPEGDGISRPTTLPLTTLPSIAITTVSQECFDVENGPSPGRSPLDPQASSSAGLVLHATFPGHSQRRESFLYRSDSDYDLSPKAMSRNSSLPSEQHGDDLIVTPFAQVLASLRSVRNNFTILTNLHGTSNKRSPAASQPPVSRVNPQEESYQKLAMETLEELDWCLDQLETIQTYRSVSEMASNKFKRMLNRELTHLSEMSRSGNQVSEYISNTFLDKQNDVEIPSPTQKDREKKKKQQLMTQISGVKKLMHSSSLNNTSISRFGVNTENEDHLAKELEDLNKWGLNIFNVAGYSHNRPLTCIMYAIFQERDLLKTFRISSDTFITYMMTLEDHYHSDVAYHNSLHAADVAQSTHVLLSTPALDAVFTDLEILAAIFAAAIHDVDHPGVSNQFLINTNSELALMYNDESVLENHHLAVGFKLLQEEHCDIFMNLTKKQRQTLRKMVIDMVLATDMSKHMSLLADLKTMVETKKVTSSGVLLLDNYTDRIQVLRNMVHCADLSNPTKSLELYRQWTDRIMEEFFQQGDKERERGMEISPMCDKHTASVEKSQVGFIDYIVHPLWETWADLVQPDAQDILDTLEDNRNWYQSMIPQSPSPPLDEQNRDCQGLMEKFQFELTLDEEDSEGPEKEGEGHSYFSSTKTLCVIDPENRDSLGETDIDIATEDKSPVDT
Chain of Cytochrome P450 3A4 (Homo sapiens) (P08684 whole entry, looked up): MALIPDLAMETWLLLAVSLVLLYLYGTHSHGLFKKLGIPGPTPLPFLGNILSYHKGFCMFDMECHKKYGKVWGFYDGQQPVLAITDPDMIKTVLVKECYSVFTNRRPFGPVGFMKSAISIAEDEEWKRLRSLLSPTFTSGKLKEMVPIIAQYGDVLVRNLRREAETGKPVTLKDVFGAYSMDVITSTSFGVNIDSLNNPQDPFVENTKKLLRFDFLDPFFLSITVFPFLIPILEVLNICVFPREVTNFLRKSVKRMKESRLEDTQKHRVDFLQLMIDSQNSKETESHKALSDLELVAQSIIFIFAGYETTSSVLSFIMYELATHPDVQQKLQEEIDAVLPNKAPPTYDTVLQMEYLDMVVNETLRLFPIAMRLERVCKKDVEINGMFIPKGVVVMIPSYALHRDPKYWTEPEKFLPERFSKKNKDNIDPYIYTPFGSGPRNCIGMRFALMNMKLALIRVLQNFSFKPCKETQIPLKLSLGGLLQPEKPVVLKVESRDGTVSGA
Chain of Ubiquitin carboxyl-terminal hydrolase 1 (Homo sapiens) (O94782 whole entry, looked up): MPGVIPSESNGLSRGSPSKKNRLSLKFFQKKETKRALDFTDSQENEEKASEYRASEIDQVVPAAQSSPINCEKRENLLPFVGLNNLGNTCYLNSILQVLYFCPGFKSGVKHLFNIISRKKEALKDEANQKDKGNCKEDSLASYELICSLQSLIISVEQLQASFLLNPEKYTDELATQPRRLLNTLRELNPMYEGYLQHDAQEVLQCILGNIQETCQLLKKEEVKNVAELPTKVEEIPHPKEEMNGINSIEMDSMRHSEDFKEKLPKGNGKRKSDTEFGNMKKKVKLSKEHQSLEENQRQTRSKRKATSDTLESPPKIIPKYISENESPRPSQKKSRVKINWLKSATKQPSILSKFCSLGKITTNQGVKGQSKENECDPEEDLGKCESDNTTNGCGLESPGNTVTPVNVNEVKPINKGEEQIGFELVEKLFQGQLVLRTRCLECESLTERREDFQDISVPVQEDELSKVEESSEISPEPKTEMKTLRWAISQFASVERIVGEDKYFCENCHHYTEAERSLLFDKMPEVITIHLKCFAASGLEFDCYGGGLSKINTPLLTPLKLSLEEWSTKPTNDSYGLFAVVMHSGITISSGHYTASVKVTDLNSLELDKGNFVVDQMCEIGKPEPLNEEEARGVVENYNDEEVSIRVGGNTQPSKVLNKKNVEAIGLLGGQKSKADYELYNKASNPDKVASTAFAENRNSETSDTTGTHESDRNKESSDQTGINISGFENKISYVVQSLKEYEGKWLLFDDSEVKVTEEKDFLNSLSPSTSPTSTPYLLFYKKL
Chain of Glucocorticoid receptor (Homo sapiens) (P04150 whole entry, looked up, the tested form may be a part): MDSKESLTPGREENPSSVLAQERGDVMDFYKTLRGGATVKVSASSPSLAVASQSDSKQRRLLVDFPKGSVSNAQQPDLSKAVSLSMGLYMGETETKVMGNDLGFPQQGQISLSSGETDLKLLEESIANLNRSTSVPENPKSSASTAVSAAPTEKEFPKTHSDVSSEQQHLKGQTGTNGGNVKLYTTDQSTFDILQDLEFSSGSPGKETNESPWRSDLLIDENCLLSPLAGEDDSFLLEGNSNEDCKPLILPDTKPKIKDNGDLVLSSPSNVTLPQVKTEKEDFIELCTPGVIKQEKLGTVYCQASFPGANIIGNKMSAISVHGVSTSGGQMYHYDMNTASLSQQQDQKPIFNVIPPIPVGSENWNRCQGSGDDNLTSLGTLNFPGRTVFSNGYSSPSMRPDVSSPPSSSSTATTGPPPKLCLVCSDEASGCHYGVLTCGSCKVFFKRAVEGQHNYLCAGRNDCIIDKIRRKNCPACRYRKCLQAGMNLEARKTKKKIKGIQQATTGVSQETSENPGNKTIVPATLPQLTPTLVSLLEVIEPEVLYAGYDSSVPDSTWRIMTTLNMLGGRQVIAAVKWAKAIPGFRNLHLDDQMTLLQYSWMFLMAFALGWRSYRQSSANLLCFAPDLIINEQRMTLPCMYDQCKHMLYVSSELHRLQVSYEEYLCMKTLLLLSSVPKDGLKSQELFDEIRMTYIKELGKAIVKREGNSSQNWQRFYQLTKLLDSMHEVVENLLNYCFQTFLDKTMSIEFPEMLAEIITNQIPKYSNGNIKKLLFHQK
Chain of Cytochrome P450 1A2 (Homo sapiens) (P05177 whole entry, looked up): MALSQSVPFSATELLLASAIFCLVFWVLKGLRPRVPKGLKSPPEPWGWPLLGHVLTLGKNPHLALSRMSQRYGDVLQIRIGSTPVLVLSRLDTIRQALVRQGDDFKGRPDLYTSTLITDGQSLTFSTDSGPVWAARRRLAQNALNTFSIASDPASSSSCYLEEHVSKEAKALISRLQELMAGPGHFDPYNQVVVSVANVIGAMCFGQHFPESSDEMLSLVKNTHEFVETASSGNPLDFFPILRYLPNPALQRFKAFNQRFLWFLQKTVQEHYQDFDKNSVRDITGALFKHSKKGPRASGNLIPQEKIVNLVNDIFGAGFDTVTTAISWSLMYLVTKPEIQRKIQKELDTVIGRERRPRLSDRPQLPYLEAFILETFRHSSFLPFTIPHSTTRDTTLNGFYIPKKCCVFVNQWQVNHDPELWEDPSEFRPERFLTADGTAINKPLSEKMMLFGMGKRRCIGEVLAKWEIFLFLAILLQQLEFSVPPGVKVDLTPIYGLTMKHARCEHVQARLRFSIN
Chain of Cytochrome P450 2C9 (Homo sapiens) (P11712 whole entry, looked up): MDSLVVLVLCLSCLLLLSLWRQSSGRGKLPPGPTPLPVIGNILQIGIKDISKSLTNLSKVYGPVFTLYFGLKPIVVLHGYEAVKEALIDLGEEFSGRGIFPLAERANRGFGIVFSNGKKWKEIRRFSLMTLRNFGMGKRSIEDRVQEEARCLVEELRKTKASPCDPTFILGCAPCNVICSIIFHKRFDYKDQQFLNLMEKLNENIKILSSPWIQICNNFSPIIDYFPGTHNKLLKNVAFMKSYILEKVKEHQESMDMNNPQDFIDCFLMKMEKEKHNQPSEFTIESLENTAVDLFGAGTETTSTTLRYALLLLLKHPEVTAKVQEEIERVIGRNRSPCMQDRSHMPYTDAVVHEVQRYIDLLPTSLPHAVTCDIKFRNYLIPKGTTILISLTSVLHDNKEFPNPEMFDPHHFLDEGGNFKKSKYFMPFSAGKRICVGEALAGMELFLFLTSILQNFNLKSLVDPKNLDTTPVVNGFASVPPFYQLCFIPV
Chain of Cytochrome P450 2C19 (Homo sapiens) (P33261 whole entry, looked up): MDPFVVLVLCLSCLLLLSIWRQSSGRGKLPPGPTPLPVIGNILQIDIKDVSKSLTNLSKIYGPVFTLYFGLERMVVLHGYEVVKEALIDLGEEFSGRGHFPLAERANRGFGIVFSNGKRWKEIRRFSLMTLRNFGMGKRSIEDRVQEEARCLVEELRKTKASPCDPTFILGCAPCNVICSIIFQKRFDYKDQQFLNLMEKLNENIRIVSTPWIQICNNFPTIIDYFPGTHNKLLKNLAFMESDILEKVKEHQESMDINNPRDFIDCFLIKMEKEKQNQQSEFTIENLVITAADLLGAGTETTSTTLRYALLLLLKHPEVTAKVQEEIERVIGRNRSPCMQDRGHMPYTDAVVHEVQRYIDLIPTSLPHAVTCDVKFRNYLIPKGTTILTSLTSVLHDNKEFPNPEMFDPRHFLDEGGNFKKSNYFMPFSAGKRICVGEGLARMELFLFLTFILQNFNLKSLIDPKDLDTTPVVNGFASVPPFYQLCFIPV

As for `c1ncc(-c2ccc3c(c2)OCO3)c(NCCc2cnc[nH]2)n1`, the Potency was above 11.4 µM in test [1]; 0.398 µM (active) in test [3]; above 46 µM in test [6]; above 46 µM in test [7]; 0.794 µM (active) in test [10]; 0.0398 µM (active) in test [12]. Moreover, the activity change, negative = inhibition in test [2] was -17.2%; in [4] it was 1.1%. Moreover, the activity, negative = inhibition in test [5] was -11.2%. Also, the Potency result in [8], in [9], in test [11], in test [13] and in test [15] was “inactive” throughout. Besides, the result in test [14] and in test [16] was inactive.
With `O=c1c(CCc2ccccc2)nc2cnc(N3CCOCC3)nc2n1Cc1ccc(F)cc1`, the Potency in test [1] was above 11.4 µM; in test [3] it was 10 µM (active); in test [6], above 9.22 µM; in test [7] it was above 46 µM. The activity change, negative = inhibition in test [2] is -10.7%; in [4], -2.42%. In test [5], the activity, negative = inhibition was 17.6%. Also, in test [8], the Potency entry was “inactive”. In addition, in [16], the result was inactive.
In the case of `COc1ccc(-n2c(=O)c(-c3cn(C)c4ccccc34)nc3cncnc32)cc1`, the Potency in test [1] is above 11.4 µM; in [3], 0.316 µM (active); in test [6] it was above 9.22 µM; in test [7] it was above 46 µM. Besides, the activity change, negative = inhibition was -24.9% in test [2] and 6.02% in test [4]. The activity, negative = inhibition in test [5] was -19.8%. Besides, the Potency entry in test [8], in test [9] and in [17] was “inactive” in each case. The outcome in [16] was inactive.
For the molecule `COc1cccc(-c2cncnc2NCc2cccnc2)c1`, the Potency in test [1] was above 11.4 µM; in test [3] it was 0.794 µM (active); in [6], above 46 µM; in test [7], above 46 µM; in test [10], 1.26 µM (active); in [12] it was 0.316 µM (active). For the same molecule, the activity change, negative = inhibition in test [2] is -6.26%; in test [4], -6.72%. Further, the activity, negative = inhibition in test [5] was 3.03%. The Potency entry in test [8], in test [9], in [11] and in test [15] was “inactive” each time. Moreover, in test [16], the outcome was inactive.
In the case of `O=c1cnc2cnc(Oc3cccc(Cl)c3)nc2n1C1CC1`, the Potency in test [1] was above 11.4 µM; in [3], 2.51 µM (active); in [6] it was above 9.22 µM; in test [7], above 46 µM; in test [17], 6.31 µM (active). The activity change, negative = inhibition is -27.3% in [2] and 0.268% in [4]. The activity, negative = inhibition in [5] is -9.7%. Moreover, the Potency result in test [8] and in [9] was “inactive” throughout. In [16], the result was inactive.
As for `c1cncc(-c2ccc3ncnc(N4CCNCC4)c3c2)c1`, the Potency is above 11.4 µM in test [1], 1.26 µM (active) in [3], above 46 µM in test [6] and above 46 µM in test [7]. The values for the activity change, negative = inhibition in [2] and in [4] were 8.97% and 26.4%, respectively. Further, the activity, negative = inhibition in test [5] was 0.928%. Further, the Potency entry in [8], in [9], in test [11], in test [13] and in test [15] was “inactive” each time. For the same molecule, the call in test [14] and in test [16] was inactive.
